# Compound activity from PubChem BioAssay.
# D1 antagonist – human D1 dopamine receptor antagonism. P21728. HEK293 TREx D1 cells, calcium flux, dopamine EC80; active compounds read low. activity change, negative = inhibition, % at 10 µM. actives 3.2% (n = 360,000); in the data active = activity change below about -30%; note: % is set by controls: 0 for no effect and ±100 for the full control effect
#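 Kinetic fluorescence of a calcium dye serves as the read-out. D1-expressing Hek293 Trex cells, induced overnight at 30 C, are exposed to compound for 180 s before an EC80 dopamine addition, then read 180 s further.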
# D1 potentiator – human D1 dopamine receptor positive modulation; HEK293 TREx D1 cells, calcium flux, dopamine EC20 potentiation; P21728; potentiation, % at 10 µM; actives 0.036% (n = 360,000); in the data active = potentiation above about 30%; note: 0% is about no effect
# TRHR agonist – agonists of human TRH receptor | TRHR cells, calcium flux fluo-8, FDSS agonist mode | activation, % at 2 µM | actives 0.18% (n = 360,000); note: 0% is about no effect
# Target sequence (P34981 whole entry, looked up): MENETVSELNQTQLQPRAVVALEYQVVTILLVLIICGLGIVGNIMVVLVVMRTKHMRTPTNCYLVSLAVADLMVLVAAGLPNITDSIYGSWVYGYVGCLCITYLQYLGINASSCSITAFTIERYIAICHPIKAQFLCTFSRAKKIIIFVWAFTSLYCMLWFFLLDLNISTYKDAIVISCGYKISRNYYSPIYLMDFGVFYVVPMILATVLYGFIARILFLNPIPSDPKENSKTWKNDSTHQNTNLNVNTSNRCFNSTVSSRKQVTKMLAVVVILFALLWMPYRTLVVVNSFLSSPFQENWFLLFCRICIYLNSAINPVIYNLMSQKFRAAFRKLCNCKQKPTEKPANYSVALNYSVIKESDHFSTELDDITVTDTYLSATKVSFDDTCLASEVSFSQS
#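 TRHR-expressing cells, plated overnight in medium with 10% serum, were loaded with fluo-8 calcium dye at room temperature. After a 10 s baseline, library compound was pin-added and calcium release was recorded kinetically (ex 480/em 530) as agonist response.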
# TRHR PAM – allosterically enhances the human TRH receptor. TRHR cells, fluo-8 calcium fluorescence, EC20 TRH enhancement. enhancement, % at 2 µM. actives 0.66% (n = 360,000). AID 493056; in the data active = enhancement above about 30%; note: 0% is about no effect
#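 TRHR-expressing cells loaded with fluo-8 calcium dye were read kinetically (ex 480/em 530) during compound addition, then stimulated with an EC20 of TRH (10 nM final). Enhancement of the Gq-mediated intracellular calcium response was scored.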
# D1 ag – activates the human D1 dopamine receptor | P21728 | HEK293 T-REx D1 cells, calcium flux, agonist mode | actives 1% (n = 360,000) | activation, % at 2 µM | AID 504660; note: 0% is about no effect
#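 Agonism was scored from calcium flux recorded over 180 s (1 read/s) after pintool compound addition, following a 10-cycle baseline. Cells were inducible force-coupled HEK293 TREx D1, plated overnight at 30 C and loaded with no-wash calcium dye.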
# * hit, by the source's call; . = no result given. Hits are enriched below; roughly 4.6% of the tested compounds scored in any of these assays. Cut-off read from the data, not from the text of the source, unless noted: active = activation above about 30%; inactive = the rest.
SMILES,D1 antagonist,D1 potentiator,TRHR agonist,TRHR PAM,D1 ag
O=C(Cn1ncc2c3ccccc3n(Cc3ccccc3)c2c1=O)Nc1ccccc1C(F)(F)F,-25,-2,0,-4,4
COCCN(C(=O)COC(=O)c1cc2c(s1)CCCC2)c1c(N)n(Cc2ccccc2)c(=O)[nH]c1=O,3,-5,0,-5,-2
COc1ccc(C2/C=C\CN(C(=O)c3ccc(C)cc3)[C@H](Cc3ccccc3)C(=O)N2Cc2ccc(F)cc2)cc1 (some centres not stated),-50*,6,0,6,3
CCn1c(Oc2ccccc2C)nc2c1c(=O)n(C)c(=O)n2C,-4,3,-2,-3,4
CN1CCN(/N=C/c2ccc(N(c3ccccc3)c3ccccc3)cc2)CC1,24,2,0,15,5
COc1ccc(NC(=O)CN(C)C(=O)c2cc(-c3cccs3)nn2-c2ccccc2)cc1,12,-9,0,-6,1
Cc1nc(NC(=O)C2CC2)sc1C(=O)Nc1ccccc1,-38*,-6,1,-4,0
COC(=O)c1ccc2nc(C)cc(Nc3cccc(Cl)c3C)c2c1,11,-1,-1,10,0
CCCn1ccc2c(OCC(=O)Nc3ccc(F)cc3F)cccc2c1=O,.,-4,0,-1,0
COc1ccc(NC(=O)NNC(=O)COc2ccc3cc(Br)ccc3c2)cc1OC,-3,0,1,-4,8
CC(NC(=O)Nc1ccc(Cl)c(Cl)c1)C(c1ccccc1)N1CCOCC1 (configuration not stated),41,9,-2,9,158*
CCc1ccc(Nc2ccc(C(N)=O)cc2[N+](=O)[O-])cc1,-40*,-4,0,0,1
COc1cccc(-c2nc(SCC(=O)NC3CCCC3)c(-c3ccccc3)[nH]2)c1,-8,1,1,-2,1
COc1ccc([C@H](NC(=O)OC(C)(C)C)C(=O)OC(C)(C)C)cc1,-47*,-8,0,-5,0
CCN(C(=O)Cn1nnc2sc3c(c2c1=O)CCC(C(C)(C)C)C3)c1cccc(C)c1 (configuration not stated),5,2,0,-6,0
CCOC(=O)c1sc2ccccc2c1S(=O)(=O)N1CCN(c2cccc(OC)c2)CC1,-5,-3,1,-2,4
NC(=O)C1CCN(C(=O)c2ccccc2NC(=O)c2nsc3ccccc23)CC1,8,0,0,30,0
CC(C)(C)c1ccc(-c2nc(SCC(=O)Nc3ccc(Cl)cc3)[nH]c(=O)c2C#N)cc1,-11,-2,5,16,132*
COc1ccc(NC(=O)CC2Oc3ccc(C)cc3NC2=O)cc1Cl (configuration not stated),-1,-2,0,3,3
CCN1CCN(c2ccc(NC(=O)c3ccc(Br)o3)cc2)CC1,12,-7,0,33*,3
CCC1C(=O)N=C(SCC(=O)Nc2ccc(C)cc2)N(c2ccccc2)C1=O (configuration not stated),2,.,-1,4,2
O=C(Nc1ccc(Cl)cc1)c1ccc2nsnc2c1,-47*,-15,0,-8,20
CC(Cc1cccs1)NC(=O)Nc1ccc([N+](=O)[O-])cc1 (configuration not stated),-35*,-4,0,0,24
CCOC(=O)C1CCN(C(c2cccc(OC)c2)c2sc3nc(C)nn3c2O)CC1 (configuration not stated),-31*,-9,0,3,0
COc1ccc(Cl)cc1NC(=O)CCS(=O)(=O)c1nc(-c2cccs2)cc(C(F)(F)F)n1,-35*,0,1,-11,5
SMILES,D1 antagonist,D1 potentiator,TRHR agonist,TRHR PAM,D1 ag
CCOC(=O)N1CCN(C(=O)c2ccc(Cl)c(S(=O)(=O)N3CCCC3)c2)CC1,-2,34*,0,2,0
COc1ccc2nc(NC(=O)c3nc(S(=O)(=O)Cc4cccc(C)c4)ncc3Cl)sc2c1,-31*,-2,0,-7,1
Cc1nn2c(NCCCN(C)C)c3c(nc2c1-c1ccccc1)CCCC3,-38*,-4,1,3,20
CC(C)c1nc2ccccc2n1CC(O)COC1CCCCC1 (configuration not stated),-7,-1,0,2,1
S=C(NCCc1cccc(Cl)c1)NC1CCCCC1,-38*,-2,1,-10,7
COc1cccc(CNS(=O)(=O)c2ccc(N3CCCCS3(=O)=O)cc2)c1,-22,0,0,-6,16
CN(C)CC/C=C1/c2cc(F)ccc2CSc2ccc(F)cc21,-4,-9,1,3,5
CC(C)OC(=O)/C(=C\c1ccccc1)NC(=O)c1ccccc1,5,-3,0,-4,-1
OCCNc1nc(NCCC2=CCCCC2)nc(N2CCOCC2)n1,-54*,-12,0,4,1
Cc1ccc(Nc2cc(C)nc3c(C)cccc23)cc1,-33*,-12,0,-3,0
Cc1ccc(NC(=O)NCCOCCn2c(=O)oc3ccccc32)c(C)c1,2,1,-1,1,0
COc1ccc2cc3cc(C(=O)N4CCN(c5cccc(Cl)c5)CC4)sc3nc2c1,3,1,1,-1,0
CCN(C(=O)C1CCCN(c2ncnc3c2nc2n3CCCCC2)C1)c1cccc(C)c1 (configuration not stated),-1,0,-1,2,-1
COc1ccc(S(=O)(=O)Oc2ccc3ccccc3c2)cc1,-39*,-12,0,-5,13
Cc1sc2nc(CN3CCCC3)nc(N3CCN(S(=O)(=O)c4cccs4)CC3)c2c1C,-6,2,0,-16,2
COCCNC(=S)N(CCc1c(C)[nH]c2ccc(F)cc12)Cc1cccs1,-38*,-2,1,-7,15
O=C1CC(C(=O)Nc2cccc3ccccc23)C2(CCCC2)O1 (configuration not stated),17,2,1,0,34*
Cc1ccc(CNC(=O)c2c3c(nc4ccccc24)C(=O)N(C2CCCCC2)C3)cc1,7,-2,0,-1,1
O=C(Nc1ccc(F)cc1F)c1cc2ccc3cccnc3c2[nH]1,-2,0,1,-7,1
CN(CC(=O)Nc1n[nH]c(=S)s1)S(=O)(=O)c1cccc2cccnc12,-2,-1,0,9,1
COc1ccc(N2CCN(C(=O)CN3C(=O)CSc4c3c(C)nn4-c3ccccc3)CC2)cc1,-24,-8,0,2,7
CC(=O)c1ccc(-c2csc3ncnc(Sc4nnnn4C)c23)cc1,-4,6,0,3,9
COc1ccc(N2C(S)=C(C#N)C(=O)NC2c2ccc(OC)c(OC)c2)cc1 (configuration not stated),5,-4,0,30*,1
O=[N+]([O-])c1ccc(O)c(-c2cc(C(F)(F)F)nc(-c3ccccc3)n2)c1,-48*,-6,7,-6,36*
Cc1ccc2c(c1)C1CN(C)CCC1N2C(=O)COc1ccc(N(C)S(=O)(=O)c2cccs2)cc1 (configuration not stated),-36*,-14,1,3,13
